The list is not random: actives were taken first. Their share in the collection is about 19%.
TDP1 cell CPT = growth inhibition of DT40 Tdp1-/-;hTDP1 cells with camptothecin (screen for TDP1 inhibitors); 420,000 compounds, 12% hits; chicken DT40 Tdp1-/-;hTDP1 cells + 20 nM CPT, ATP luminescence, 48 h; Potency, µM (series often up to 46.2 µM), for inactives: top-dose activity change, negative = growth inhibition, most hits filed as inhibitors; AID 686979; further: potency means the concentration at half of the fitted maximal effect; nearly all actives have a fitted effect of over 55% in size
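Cell growth measured by CellTiter-Glo luminescence after a minimum 48 h, 37 C compound exposure with 20 nM CPT in Tdp1-knockout DT40 cells stably expressing hTDP1, seeded 400/well; qHTS titration format.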
IL1B secr inh = blocks inflammasome-driven IL-1 beta release; THP-1 LPS/ATP IL-1B secretion, AlphaLISA, 16 h; active compounds read low; 360,000 compounds, 4.7% hits; activity change, % at 57.5 µM; in the data active means activity change below about -50%; inconclusive means mostly about -30% to -49%
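THP-1 cells pretreated 1 hr with compounds (up to 57.5 uM final), then stimulated with LPS (250 ng/mL final) plus ATP (1.25 mM final); secreted IL-1B measured by AlphaLISA after 16 hr, decreased signal indicating inhibition.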
HT1080NT lethal = kills 2HG-producing HT-1080-NT fibrosarcoma cells. HT-1080-NT fibrosarcoma viability, CellTiter-Glo ATP luminescence, 48 h. Potency, µM (titrated, usually from 46.1 µM), inactives show at the top dose activity, negative = less viability, usual class: cytotoxic. 360,000 compounds, 1.6% hits;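 further: NT is the 2HG producing partner of a matched IDH1 knockdown line; potency means the concentration at half of the fitted maximal effect; 0% = DMSO-treated cells and -100% = media-only wells without cells; nearly all actives have a fitted effect of over 55% in size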
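750 cells/well, RPMI + 5% FBS; 2 h settle, compound pin-transfer, 48 h at 37 degrees C. CellTiter-Glo 10 min RT, luminescence. Normalized to DMSO and media-only wells.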
DT40 TDP1 no CPT = qHTS for Inhibitors of human tyrosyl-DNA phosphodiesterase 1 (TDP1): qHTS in cells in absence of CPT. DT40 Tdp1-/- hTDP1 cells, no CPT, ATP luminescence, 48 h. Potency, µM (highest dose often 46.2 µM), without a hit: at the highest dose activity change, negative = growth inhibition, most hits filed as inhibitors. 420,000 compounds, 15% hits. AID 686978, 2013; further: potency means the concentration at half of the fitted maximal effect; nearly all actives have a fitted effect of over 55% in size
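Compound effects on proliferation are scored in DT40 Tdp1-/-;hTDP1 cells in the absence of CPT. ATP levels (CellTiter-Glo luminescence) are recorded after a ≥48 hr, 37 °C incubation.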
HT1080 IDH1KD tx = HT-1080 IDH1 knockdown cell toxicity (counter line); HT-1080 IDH1 knockdown viability, ATP luminescence, 48 h; Potency, µM (highest dose often 46.1 µM), without a hit: at the highest dose activity, negative = toxicity, most hits filed as cytotoxic; 360,000 compounds, 2% hits; AID 686971;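 further: potency means the concentration at half of the fitted maximal effect; 0% = DMSO wells and -100% = cell-free medium wells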
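Assay cells: HT-1080 with IDH1 knockdown, 750 per well, RPMI/5% FBS. Exposure: 48 h at 37 °C following 2 h pre-incubation. Read: CellTiter-Glo luminescence; fitted concentration-response, curve class assigned.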
The depositor's hits bear a star; ! = repeats disagree; [ ] = another dose, or the depositor's remark. Unless noted, the call rests on the fitted dose curve; in most records, active means well fitted curve in the direction sought with a large enough effect; inconclusive means small, poorly fitted or top-dose-only effect, or another doubt; inactive means no such curve, though single readings can be large; an effect the other way counts as inactive or inconclusive. Unless noted, on the % scale 0 is the no-effect control and ±100 the full control effect.

How did Cc1cccc(NC(=O)CCC(=O)N/N=C/c2ccc(O)cc2O)c1 do in these assays?
TDP1 cell CPT: -94%; IL1B secr inh: 146; HT1080NT lethal: inconclusive; DT40 TDP1 no CPT: inconclusive; HT1080 IDH1KD tx: inconclusive

How did CCCN1CCC(=O)N([C@H](COc2ccccc2)c2ccccc2)CC1 do in these assays?
TDP1 cell CPT: inconclusive; IL1B secr inh: 18; HT1080NT lethal: 1%; DT40 TDP1 no CPT: 21µM*; HT1080 IDH1KD tx: 0%

How did CCCCCCSc1nc2c(c(=O)[nH]c(=O)n2C)n1C do in these assays?
TDP1 cell CPT: inconclusive; IL1B secr inh: 0; HT1080NT lethal: inconclusive; DT40 TDP1 no CPT: 21µM*; HT1080 IDH1KD tx: 5%

How did c1ccc2c(c1)CCCN2c1nc2ccccc2n2cnnc12 do in these assays?
TDP1 cell CPT: inconclusive; IL1B secr inh: 33; HT1080NT lethal: 3%; DT40 TDP1 no CPT: inconclusive; HT1080 IDH1KD tx: 0%

How did S=C(NCc1ccc(Cl)cc1)NN1CCOCC1 do in these assays?
TDP1 cell CPT: 5%; IL1B secr inh: 21; HT1080NT lethal: 9%; DT40 TDP1 no CPT: -19%; HT1080 IDH1KD tx: 4%

Results for Cc1cc(=O)n(CC(=O)N2CCN(c3ccc(F)cc3)CC2)c2c1c(C)nn2C ?
TDP1 cell CPT: 18µM*; DT40 TDP1 no CPT: 21µM*

Results for CC(=O)OCC(=O)C12OC(C)(C)OC1CC1C3CC=C4CC(O)CCC4(C)C3CCC12C (centres undefined) ?
TDP1 cell CPT: inconclusive; IL1B secr inh: 2; HT1080NT lethal: -9%; DT40 TDP1 no CPT: inconclusive; HT1080 IDH1KD tx: -7%

What do the screens show for `O=C(Nc1cnn(Cc2ccc(Cl)cc2Cl)c1)c1cc(-c2cccs2)on1`?
TDP1 cell CPT: -35%; IL1B secr inh: 0; HT1080NT lethal: -1%; DT40 TDP1 no CPT: inconclusive; HT1080 IDH1KD tx: -28%

Results for CCNC(=O)CC1C(=O)N(c2ccc(F)cc2)C(=O)N1CCOC (centres undefined) ?
TDP1 cell CPT: 7%; DT40 TDP1 no CPT: -1%

What do the screens show for `CCN(C[C@H]1N[C@@](CC)(C(=O)OC)[C@H]2C(=O)N(C)C(=O)[C@@H]12)C(=O)c1ccccc1`?
TDP1 cell CPT: -12%; IL1B secr inh: 8; HT1080NT lethal: 6%; DT40 TDP1 no CPT: -5%; HT1080 IDH1KD tx: 8%

Results for COc1cc2c(cc1OC)CN(CCC(=O)c1ccc(Br)cc1)CC2 ?
TDP1 cell CPT: 3.7µM*; IL1B secr inh: 0; HT1080NT lethal: 26µM*; DT40 TDP1 no CPT: 1.6µM*; HT1080 IDH1KD tx: 23µM*

What do the screens show for `C=CCn1c(C)cc(-c2csc(NCC)n2)c1C`?
TDP1 cell CPT: inconclusive; IL1B secr inh: -55*; HT1080NT lethal: inconclusive; DT40 TDP1 no CPT: inconclusive; HT1080 IDH1KD tx: inconclusive

What do the screens show for `COc1ccc(NC(=O)NC(C)(C(F)(F)F)C(F)(F)F)cc1`?
TDP1 cell CPT: inconclusive; IL1B secr inh: 0; HT1080NT lethal: 2%; DT40 TDP1 no CPT: 16µM*; HT1080 IDH1KD tx: -2%

What do the screens show for `COC(=O)c1ccc(/C=N/NC(=O)c2ccccc2Cl)cc1`?
TDP1 cell CPT: inconclusive; IL1B secr inh: 1; HT1080NT lethal: 7%; DT40 TDP1 no CPT: inconclusive; HT1080 IDH1KD tx: 0%

Results for COC(=O)[C@H](C)NS(=O)(=O)C1CC1 ?
TDP1 cell CPT: -4%; DT40 TDP1 no CPT: -20%

Results for CC[C@@H](CC1CCCCC1)C(=O)N(Cc1ccccc1)c1ccccc1 ?
TDP1 cell CPT: 4.6µM*; IL1B secr inh: 40; HT1080NT lethal: -4%; DT40 TDP1 no CPT: 4.1µM*; HT1080 IDH1KD tx: -4%

What do the screens show for `CCCCn1c(-c2cccs2)nc2nc3ccccc3nc21`?
TDP1 cell CPT: inconclusive; IL1B secr inh: 5; HT1080NT lethal: 0%; DT40 TDP1 no CPT: 23µM*; HT1080 IDH1KD tx: 11%

What do the screens show for `Oc1ccccc1CNc1ccc(OC(F)(F)F)cc1`?
TDP1 cell CPT: -25%; IL1B secr inh: -89*; HT1080NT lethal: 18µM*; DT40 TDP1 no CPT: inconclusive; HT1080 IDH1KD tx: inconclusive

How did CCC1=Nc2cc(C(=O)NCCN3CCOCC3)ccc2Sc2ccc(Br)cc21 do in these assays?
TDP1 cell CPT: -25%; IL1B secr inh: -4; HT1080NT lethal: -2%; DT40 TDP1 no CPT: 1%; HT1080 IDH1KD tx: -14%

Results for COc1cccc(/C=C/C(=O)c2c(O)cc(C)oc2=O)c1O ?
TDP1 cell CPT: inconclusive; IL1B secr inh: -81*; HT1080NT lethal: -13%; DT40 TDP1 no CPT: inconclusive; HT1080 IDH1KD tx: -12%

What do the screens show for `O=C(Cn1c(=O)oc2cc(S(=O)(=O)N3CCCCC3)ccc21)Nc1cccc(Cl)c1`?
TDP1 cell CPT: 8.2µM*; DT40 TDP1 no CPT: 9.2µM*

What do the screens show for `CCOC(=O)CSc1nc2cc(C)ccc2cc1C#N`?
TDP1 cell CPT: 13µM*; IL1B secr inh: 4; HT1080NT lethal: -8%; DT40 TDP1 no CPT: 10µM*; HT1080 IDH1KD tx: -1%

Results for CC1CN(C(=O)c2ccc(COc3ccc(C(C)C)cc3)o2)CC(C)O1 (centres undefined) ?
TDP1 cell CPT: 16µM*; IL1B secr inh: -6; HT1080NT lethal: inconclusive; DT40 TDP1 no CPT: 21µM*; HT1080 IDH1KD tx: inconclusive

What do the screens show for `CCN1C(N(C)C)=NC[C@@H]1Cc1ccccc1`?
TDP1 cell CPT: 0%; IL1B secr inh: 17; HT1080NT lethal: -2%; DT40 TDP1 no CPT: -12%; HT1080 IDH1KD tx: 8%

Results for CC(C)(C)C1CCc2nc(NC(=O)Cc3cn4ccsc4n3)sc2C1 (centres undefined) ?
TDP1 cell CPT: 11%; IL1B secr inh: -5; HT1080NT lethal: inconclusive; DT40 TDP1 no CPT: inconclusive; HT1080 IDH1KD tx: inconclusive

Results for O=C(NCCCC1CCCC1)C1CCC(=O)N(Cc2ccc(Cl)cc2)C1 (centres undefined) ?
TDP1 cell CPT: inconclusive; IL1B secr inh: -69*; HT1080NT lethal: -1%; DT40 TDP1 no CPT: inconclusive; HT1080 IDH1KD tx: -23%

What do the screens show for `O=C1NC(=S)N/C1=C/c1cc([N+](=O)[O-])ccc1O`?
TDP1 cell CPT: -27%; IL1B secr inh: -1; HT1080NT lethal: 10%; DT40 TDP1 no CPT: -20%; HT1080 IDH1KD tx: 1%

What do the screens show for `CCn1nc(C)c(/C=N/NC(=S)Nc2ccc(Cl)cc2Cl)c1C`?
TDP1 cell CPT: 8.2µM*; IL1B secr inh: 14; HT1080NT lethal: -23%; DT40 TDP1 no CPT: 6.5µM*; HT1080 IDH1KD tx: inconclusive

Screening data deposited in PubChem BioAssay by National Center for Advancing Translational Sciences (NCATS).
